The results in this text go back to PubChem BioAssay (NCATS).

One may read the viability as a read-out of living cells in per cent, often relative to untreated cells.

Several values for one entry are separate records, joined by “and”; a condition that tells them apart may be missing. Equal entries are not always repeated. Records with an inconclusive call do not appear. Values without a mark were called inactive. Activity calls are given as the source filed them. Calls come from the whole dose curve; as a rule, active = well fitted curve in the direction sought with a large enough effect; inconclusive = small, poorly fitted or top-dose-only effect, or another doubt; inactive = no such curve, though single readings can be large; an effect the other way counts as inactive or inconclusive.

Experiment [1] addresses Cellular tumor antigen p53 (Homo sapiens) (UniProt P04637). Kind of experiment: Primary qHTS for small molecule compounds that upregulate eGFP-tagged delta133p53alpha (in N-terminal) cells. (AID 2060322).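 For activation: series mostly up to about 56 µM; 0% = DMSO vehicle and 100% = reference activator.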 Note: nearly all actives have a fitted effect of over 75% in size. Note: potency is the fitted concentration of half-maximal effect. The settings on record: NCI-H358 eGFP-delta133p53alpha fluorescence, 24 h; activation: stronger effect = higher value. A digest of the protocol:
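NCI-H358 cells pre-induced 24 h with 10 ng/ml doxycycline to express N-terminal eGFP-delta133p53alpha, then dosed 24 h at 37C without doxycycline; fixed, Hoechst-stained, GFP intensity by laser scanning cytometry, normalized to DMSO (0%) and 57.5 uM 5-azacytidine (100%).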
(In general: qHTS replaces the single test concentration by a dilution series.)

Experiment [2] has as its target Retinaldehyde dehydrogenase 3 (Homo sapiens) (UniProt P47895). Kind of experiment: qHTS for Inhibitors of the Aldehyde Dehydrogenase Family (ALDH1A3) Primary screen (AID 2061315).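 Note: plate controls were DMSO vehicle for no effect and reference inhibitor for full effect.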
Experiment [3] shares this target. Kind of experiment: qHTS for Inhibitors of the Aldehyde Dehydrogenase Family (ALDH1A3) Validation screen (AID 2061312). Note: nearly all actives have a fitted effect of over 45% in size. Note: potency is the fitted concentration of half-maximal effect.
Experiment [4] can be described thus: BET inhibitor-based combinations targeting novel dependencies in MECOM-rearranged (r) AML: SET-2 cell line (AID 2202231).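 For viability: plate controls were DMSO treated cells for no effect and wells without cells for full effect.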 Note: nearly all actives have a fitted effect of over 35% in size. Note: potency is the fitted concentration of half-maximal effect. The following applies: SET-2 AML cells viability, CellTiter-Glo luminescence, 48 h; viability: stronger effect = lower value, concentration not given here. The method in brief: (§1)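 Luminescent ATP readout (CellTiter-Glo) after 48 hr drug exposure gives viability. Curves span 11 concentrations and are normalized to DMSO and empty wells. Activity is reported as area under the curve and its Z-transform within each cell line.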
For orientation: ATP-based viability assays read luminescence as a measure of living cells.

Experiment [5] can be described thus: BET inhibitor-based combinations targeting novel dependencies in MECOM-rearranged (r) AML: MV-4-11 cell line (AID 2202233). Note: nearly all actives have a fitted effect of over 45% in size. Note: potency is the fitted concentration of half-maximal effect. A digest of the protocol:
(§2)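 Luminescent ATP readout (CellTiter-Glo, 15 min at room temperature) after 48 hr drug exposure gave viability. Dose-response curves, normalized to DMSO and empty-well controls, were summarized as area under the curve and its mean-centred Z-score.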

The nature of experiment [6]: BET inhibitor-based combinations targeting novel dependencies in MECOM-rearranged (r) AML: HNT-34 cell line (AID 2202234). Note: potency is the fitted concentration of half-maximal effect; nearly all actives have a fitted effect of over 35% in size. A digest of the protocol: as §2
A short description of experiment [7]: BET inhibitor-based combinations targeting novel dependencies in MECOM-rearranged (r) AML: AML-191 cell line (AID 2202236; note: potency is the fitted concentration of half-maximal effect; nearly all actives have a fitted effect of over 35% in size). A digest of the protocol: as §1
A short description of experiment [8]: BET inhibitor-based combinations targeting novel dependencies in MECOM-rearranged (r) AML: AML-194 cell line (AID 2202237; note: nearly all actives have a fitted effect of over 40% in size; note: potency is the fitted concentration of half-maximal effect). A digest of the protocol:
as §1

Experiment [9] in a line: BET inhibitor-based combinations targeting novel dependencies in MECOM-rearranged (r) AML: OCI-AML3 cell line (AID 2202232). Note: potency is the fitted concentration of half-maximal effect; nearly all actives have a fitted effect of over 35% in size. The following applies: Potency: OCI-AML3 viability. The method in brief:
as §1

A short description of experiment [10]: BET inhibitor-based combinations targeting novel dependencies in MECOM-rearranged (r) AML: UCSD-AML1 cell line (AID 2202235). Note: nearly all actives have a fitted effect of over 40% in size. Note: potency is the fitted concentration of half-maximal effect. A digest of the protocol: as §2

Cellular tumor antigen p53 (Homo sapiens), sequence (P04637 whole entry, looked up): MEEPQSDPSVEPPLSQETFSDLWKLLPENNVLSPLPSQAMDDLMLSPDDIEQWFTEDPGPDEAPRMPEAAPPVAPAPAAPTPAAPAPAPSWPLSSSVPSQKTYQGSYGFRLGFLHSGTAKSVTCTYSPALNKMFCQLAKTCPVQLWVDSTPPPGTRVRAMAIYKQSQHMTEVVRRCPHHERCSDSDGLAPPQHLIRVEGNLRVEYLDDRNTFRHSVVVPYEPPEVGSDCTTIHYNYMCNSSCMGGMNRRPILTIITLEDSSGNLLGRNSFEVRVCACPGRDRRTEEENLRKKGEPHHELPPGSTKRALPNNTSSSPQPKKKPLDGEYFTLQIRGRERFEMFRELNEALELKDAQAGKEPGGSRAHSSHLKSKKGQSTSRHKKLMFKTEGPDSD

For `O=c1cc(NCCCN[C@@H]2CCOc3c(Br)cc(Br)cc32)[nH]c2ccsc12`, the activation in [1] is 0.477%. In addition, the Potency result in [2] was “inactive”.
Taken in the same sequence, the figures for `O=C(Nc1ccc(-c2ccc(Cl)c(Cl)c2)cc1)C1=C(O)c2ccccc2S(=O)(=O)N1` were -5.73% and “inactive”.
For `Cc1c(CN(C)C(=O)/C=C/c2cnc3c(c2)CCC(=O)N3)oc2ccccc12` the same measures were 8.33% and “inactive”.
For `O=c1[nH]cnc2c([C@@H]3N[C@H](CO)[C@@H](O)[C@H]3O)c[nH]c12` the same measures were 10.3% and “inactive”.
As to `O[C@@H](COc1cccc2ncccc12)CN1CCN(C2c3ccccc3[C@@H]3[C@H](c4ccccc42)C3(F)F)CC1` (some centres not stated), the activation in experiment [1] was 22%. The Potency entry in [3] and in [2] was “inactive” throughout. Further, the Potency is 26.3 µM (active) in experiment [4]; 18.6 µM (active) in [5]; 26.3 µM (active) in experiment [6]; 23.5 µM (active) in [7]; 23.5 µM (active) in experiment [8].
Regarding `COc1ccc(S(=O)(=O)Nc2nc(-c3cccc([N+](=O)[O-])c3)cs2)cc1OC`, the activation in experiment [1] is 1.67%. In [2], the Potency entry was “inactive”.
Taken in the same sequence, the figures for `CC(=O)Oc1cc2c(s1)CCN([C@H](C(=O)C1CC1)c1ccccc1F)C2` were 0.477% and “inactive”.
For `Cn1nnc(-c2ccc(-c3ccc(N4C[C@H](COP(=O)(O)O)OC4=O)cc3F)cn2)n1` the same measures were -3.67% and “inactive”.
For `CC(=O)NC(Cc1c[nH]c2ccccc(=O)c12)C(=O)O` (configuration not stated) the same measures were -2.29% and “inactive”.
As for `C/C(=C\Cc1c(O)c(Cl)c(C)c(C=O)c1O)CC/C=C(\C)[C@H]1CC(=O)C(C)(C)O1`, the activation in [1] was -20.6%. Moreover, the Potency entry in [2] was “inactive”.
For `CC1OC2OC(=O)C3(C)CC4C5(CO5)C5=CC(=O)OC(C)(C)C5=CC(=O)C4(C)C(C1=O)C23` (configuration not stated) the same measures were 12.2% and “inactive”.
For `COc1c(C(CC(C)C)OC(C)=O)ccc(Oc2c(O)cc(C)cc2/C=C/C(C)=O)c1C(=O)O` (configuration not stated) the same measures were -25.2% and “inactive”.
For `CCCn1cnc2c(NCc3ccccc3)nc(N[C@H](CC)CO)nc21` the same measures were 2.33% and “inactive”.
As to `COc1cc(/C=C/C(=O)NCCn2c(C(F)(F)F)cc3ccccc32)cc(OC)c1OC`, the activation in experiment [1] was -3.67%. The Potency result in experiment [2] is “inactive”.
For `CCC/C=C/C=C/C1CC(O)C(O)C(=O)C1CO` (configuration not stated) the same measures were -17.6% and “inactive”.
Regarding `CN1C(CCl)Nc2cc(Cl)c(S(N)(=O)=O)cc2S1(=O)=O` (configuration not stated), the activation in experiment [1] was -11.7% and -7.64%. For the same compound, the Potency result in [2] was “inactive”.
With `COc1ccc(OC)c(C2C(C#N)=C(N)Oc3n[nH]c(-c4ccc5ccccc5c4)c32)c1` (configuration not stated), the activation in experiment [1] was -0.333%. Besides, the Potency entry in experiment [2] is “inactive”.
In the case of `C=CC(=O)Nc1ccc(CN2C(=O)N(c3cc(OC)cc(OC)c3)Cc3cnc(Nc4ccc(N5CCN(C)CC5)cc4)nc32)cc1`, the Potency in [1] is 13.5 µM (active). The Potency entry in experiment [2] was “inactive”.
`COC(=O)C1=C(C)NC(C)=C(C(=O)O[C@@H]2CCCN(Cc3ccccc3)C2)[C@@H]1c1cccc([N+](=O)[O-])c1`: the activation in [1] is 8.47% and 23.4%. Besides, the Potency result in experiment [3] and in experiment [2] was “inactive” each time.
On to `O=C(NCc1cccs1)c1cc2nc(-c3ccco3)cc(C(F)(F)Cl)n2n1`, for which the activation in experiment [1] was 0.477%. For the same compound, the Potency result in experiment [2] was “inactive”.
For `CC(=O)NC1C(OC(C)(C)C2CCC3(C)C=C(C4CCC5C4(C)CC(O)C4OC(C(C)(C)O)CCC45C)CCC3O2)OC(CO)C(O)C1O` (configuration not stated) the same measures were -3.05% and “inactive”.
Taken in the same sequence, the figures for `COc1ccc(-n2[nH]c(=O)c3[nH]c4cc(Cl)ccc4c(=O)c3c2=O)c(C)c1` were 9% and “inactive”.
For `COc1ccc(C2(O)c3c(ccc4c3OC(C)(CCC=C(C)C)C=C4)NC(=O)C2OC)cc1` (configuration not stated) the same measures were -4.58% and “inactive”.
On to `CC(C)C(CO)Nc1nc(Nc2ccc(C(=O)O)c(Cl)c2)c2ncn(C(C)C)c2n1` (configuration not stated), for which the activation in experiment [1] is 6.21%. The Potency entry in experiment [3] and in experiment [2] was “inactive” in each case.
As for `COc1cc2c(Oc3ccc(-c4cnc(Nc5ccc(F)cc5)n(C)c4=O)cc3F)ccnc2cc1OCCCN1CCOCC1`, the activation in experiment [1] was 11.5%. Also, the Potency in [3] is 11.2 µM (active); in experiment [4], 20.9 µM (active); in experiment [9], 16.6 µM (active); in experiment [5] it was 0.0934 µM (active); in experiment [6], 0.372 µM (active); in experiment [10], 11.8 µM (active). Further, in [7], the Potency was 5.9 µM (active). Besides, the Potency entry in [2] was “inactive”.
`C=C(COC(=O)CC(C)C)C1Cc2cc(C(C)=O)ccc2O1` (configuration not stated): in experiment [1], the activation was -15.2%. In addition, the Potency entry in experiment [2] was “inactive”.
For `CCc1c[nH]c2ncnc(N3CC[C@](N)(CNC(=O)c4ccc(F)cc4F)C3)c12` the same measures were 22.3% and “inactive”.
As to `Cc1cc(OCc2nc(-c3ccccc3Cl)cs2)ccc1OCC(=O)O`, the activation in experiment [1] is -1.91%. The Potency entry in [3] and in experiment [2] was “inactive” throughout.
Take `CC(/C=C/C=C(\C)C(=O)O[C@@H]1O[C@H](CO[C@@H]2O[C@H](CO)[C@@H](O)[C@H](O)[C@H]2O)[C@@H](O)[C@H](O)[C@H]1O)=C\C=C\C=C(C)\C=C\C=C(/C)C(=O)O[C@@H]1C[C@](O)(C(=O)O)C[C@@H](O)[C@H]1OC(=O)/C=C/c1ccc(O)c(O)c1`: the activation in experiment [1] is 16%. In addition, the Potency entry in [2] is “inactive”.
For `CC(C)(Cc1nc(-c2ccc(O)cn2)no1)C(=O)NC1=C(C(=O)O)CCCC1` the same measures were 2.86% and “inactive”.
With `Cc1ccccc1C(C(=O)NC1CCCCC1)N(C(=O)Cn1ccnc1C)c1cccc(F)c1` (configuration not stated), the activation in [1] is -12.7% and -11.5%. The Potency result in experiment [3], in experiment [5], in [10] and in experiment [8] was “inactive” throughout. The viability in experiment [4] was 116%.
